HCV inh = blocks hepatitis C virus; 340,000 tested, 3.4% active; Potency, µM (doses to about 41.8 µM), inactives show top-dose activity change, negative = inhibition, usual class: inhibitors; Huh7.5.1 HCVcc-Cre infection, luciferase reporter, 44 h; AID 651820
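Seed cells (1,000/well) for 4 h; treat with compound and infect with HCVcc-Cre, moi about 0.5. Incubate 44 h, then detect luciferase activity.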
Pf growth 96h = P. falciparum growth inhibition at 96 hour, primary screen for plastid delayed-death inhibitors. AID 504834. P. falciparum luciferase reporter growth, 96 h. 320,000 tested, 6.9% active. Potency, µM (highest dose often 28.7 µM), inactives show top-dose activity change, negative = inhibition, actives largely listed as inhibitors
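P. falciparum expressing integrated firefly luciferase, in erythrocytes at 2% hematocrit, 0.05% parasitemia, incubated with compounds 96 h at 37 C, 5% CO2. Growth inhibition read as loss of luminescence; two-generation exposure targets delayed-death apicoplast inhibitors.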
Pf growth 48h = inhibits P. falciparum growth in the first generation, 48 h | P. falciparum luciferase growth in erythrocytes, 48 h | Potency, µM (highest dose often 28.7 µM), inactives show top-dose activity change, negative = inhibition, hits mostly inhibitors | 310,000 tested, 5.9% active | AID 504832
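Growth was read as firefly luciferase luminescence after a 48 h, 37 C, 5% CO2 exposure of compounds to reporter-bearing P. falciparum cultures (0.1% parasitemia, 2% hematocrit final) in Albumax-supplemented RPMI 1640.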
AMA1 RON2 block = inhibitors of Plasmodium falciparum AMA1-RON2 interaction | AlphaScreen AMA1-biotinylated RON2 peptide binding | Potency, µM (series often up to 58.2 µM), for inactives: at the highest dose activity change, negative = inhibition, hits mostly inhibitors | 360,000 tested, 0.2% active | AID 720542;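 also: 0% = vehicle wells and -100% = peptide control; nearly all actives have a fitted effect of over 45% in size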
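AMA1 (3D7) with his tag at 25 nM final met compounds first, then biotinylated RON2 peptide at 25 nM; detection used donor plus acceptor beads, 10 µg/mL apiece, read by AlphaScreen after 30 min at room temperature.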
An asterisk follows results filed as active; [ ] = another dose, or the depositor's remark. Hits are enriched below; roughly 11% of the tested compounds scored in any of these assays. Calls follow the shape of the dose curve; as a rule, active = well fitted curve in the direction sought with a large enough effect; inconclusive = small, poorly fitted or top-dose-only effect, or another doubt; inactive = no such curve, though single readings can be large; an effect the other way counts as inactive or inconclusive. Unless noted, % is scaled to controls: 0 for no effect and ±100 for the full control effect; potency is read from the fitted curve at half-maximal effect.

Results for COc1ccccc1C1CCCN1Cc1nc(-c2ccc(C)s2)oc1C (stereo not drawn) ?
HCV inh: inconclusive; Pf growth 96h: 5%; Pf growth 48h: 4.7µM*; AMA1 RON2 block: -5%

How did COc1ccc(C(=O)Cn2c(C)nc([N+](=O)[O-])c2Br)cc1 do in these assays?
HCV inh: inconclusive; Pf growth 96h: 3%; Pf growth 48h: -22%; AMA1 RON2 block: -6%

How did COc1cc(C2CC(=O)C3=C(C2)Nc2ncnn2C3c2cccs2)cc(OC)c1OC (stereo not drawn) do in these assays?
HCV inh: 0%; Pf growth 96h: inconclusive; Pf growth 48h: -28%; AMA1 RON2 block: -3%

What do the screens show for `Cc1ccc2c(c1)N(CC(=O)N1CCCCCC1)C(=O)CO2`?
Pf growth 48h: 6%; AMA1 RON2 block: -10%

Results for CC1(C(=O)NS(=O)(=O)c2cccc(F)c2)CCN1C(=O)CCc1ccccc1 (stereo not drawn) ?
AMA1 RON2 block: 5%

Results for COCCn1c(SCC(=O)Nc2sccc2C(N)=O)nc2cc(Cl)ccc2c1=O ?
HCV inh: inconclusive; Pf growth 96h: inconclusive; Pf growth 48h: inconclusive; AMA1 RON2 block: -8%

How did Cc1nnc2sc(SCC(=O)N3CCC(C)CC3)nn2c1=O do in these assays?
HCV inh: 11%; Pf growth 96h: 3.7µM*; Pf growth 48h: inconclusive; AMA1 RON2 block: 0%

How did CC(=O)Nc1ccc(NC(=O)c2cc(S(=O)(=O)N3CCCCC3)ccc2N2CCOCC2)cc1 do in these assays?
HCV inh: 35%; AMA1 RON2 block: 2%[11.6 µM]

How did COc1ccc(C2NCCc3c2[nH]c2ccccc32)cc1CN1CCc2cc(OC)c(OC)cc2C1C (stereo not drawn) do in these assays?
HCV inh: 11µM*; Pf growth 96h: inconclusive; Pf growth 48h: 1.7µM*; AMA1 RON2 block: -7%

Results for CN1CCN(C(=O)CCN2C(=O)/C(=C\c3ccc(Cl)cc3Cl)SC2=S)CC1 ?
HCV inh: 0%; Pf growth 96h: 3.3µM*; Pf growth 48h: 10µM*; AMA1 RON2 block: -28%

How did CCc1nc(SCc2ccc(Br)cc2)n[nH]1 do in these assays?
HCV inh: -12%; Pf growth 96h: -7%; Pf growth 48h: 77%; AMA1 RON2 block: 27%

How did Cc1ccc(N=c2c([N+](=O)[O-])nn(-c3ccc(Cl)cc3)n2O)cc1C do in these assays?
HCV inh: 11%; Pf growth 96h: 0.83µM*; Pf growth 48h: 12µM*; AMA1 RON2 block: -15%

How did O=C(NCCOc1ccccc1)c1cc(C(=O)NCCOc2ccccc2)cc([N+](=O)[O-])c1 do in these assays?
HCV inh: inconclusive; Pf growth 96h: inconclusive; Pf growth 48h: 12µM*; AMA1 RON2 block: -12%

What do the screens show for `CC(=O)c1c(C)n(CCO)c2ccc(O)cc12`?
HCV inh: 7%; Pf growth 48h: 11%; AMA1 RON2 block: -9%

How did COc1cc2cc[n+](Cc3ccc([N+](=O)[O-])cc3)cc2cc1OC do in these assays?
HCV inh: 6%; Pf growth 96h: 3.3µM*; Pf growth 48h: 4.7µM*; AMA1 RON2 block: 1%

How did CC(C)NC(=O)CCN1C(=O)c2ccccc2Sc2ncccc21 do in these assays?
HCV inh: 5%; Pf growth 96h: 6.6µM*; Pf growth 48h: 12%; AMA1 RON2 block: -9%

How did Cc1ccc(CN=c2c([N+](=O)[O-])nn(-c3ccc4c(c3)OCCO4)n2O)cc1 do in these assays?
HCV inh: inconclusive; Pf growth 96h: inconclusive; Pf growth 48h: 94%; AMA1 RON2 block: inconclusive

How did COc1cccc(CN2CC(C(=O)NCCc3ccc(C)s3)CCC2=O)c1 (stereo not drawn) do in these assays?
HCV inh: 0%; Pf growth 96h: -17%; Pf growth 48h: 6%; AMA1 RON2 block: 4%
